Assay results taken from PubChem BioAssay (NCI).
The panel holds about 79,000 compounds, 15% with a hit somewhere; the sample as a whole holds those more often. The source made the active and inactive calls. Rule as the data show it: active = growth inhibition above about 70%; inactive = the rest.

Assay: NCI Yeast Anticancer Drug Screen. Data for the mgt1 strain (AID 153)
Conditions: S. cerevisiae mgt1 mutant growth inhibition; at 3.7 µM; active compounds read high
Outline: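 After exposure of the mgt1 yeast mutant to compound, growth was measured and reported as inhibition compared with vehicle controls.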

SMILES | growth inhibition
CN(C)c1ccc(C2CC(C)(O)Oc3cc4c(cc32)OCO4)cc1 (stereo not drawn) | -3% (inactive)
COc1oc(C(=O)NC2CCCCC2)c(-c2ccc(Cl)cc2)c1S(=O)(=O)c1ccccc1 | -17% (inactive)
C[Si](C)(C)/C=C/CCNC(C#N)c1ccccc1 (stereo not drawn) | -25% (inactive)
CCOc1ccc(NC(=O)C2=C(C)NC(C)=C(C(=O)Nc3ccc(OCC)cc3)C2c2cccc([N+](=O)[O-])c2)cc1 | -2% (inactive)
CC1(C)CC(=O)C(/C=N/c2nc(-c3ccccc3)cs2)=C(O)C1 | -2% (inactive)
CC(=O)Nc1ccc2c(c1)Cc1cc(N=C3C=CC(=O)O3)ccc1-2 | 19% (inactive)
O=C1C=C(Cl)C(=O)C(c2ccc(Cl)cc2)=C1 | 39% (inactive)
CNCCCNc1c2ccccc2nc2cccc([N+](=O)[O-])c12 | 42% (inactive)
CCCCCCCCCCCC(O)S(=O)(=O)O (stereo not drawn) | 0% (inactive)
CC(C)OC(=O)c1ccc(CCc2cc(O)c(Br)cc2O)cc1 | 70% (active)
CCc1cc(O)c(Cl)c(C)c1Cl | 3% (inactive)
C(=Nc1ccc(-c2cc(-c3ccccc3)nc3ccc4ccccc4c23)cc1)c1ccccc1 | 11% (inactive)
CSc1nc(C)c(CCOC(C)=O)c(N=P(c2ccccc2)(c2ccccc2)c2ccccc2)n1 | 2% (inactive)
COC1=C(OC)C(=O)C(Sc2ccc3ccccc3c2)=CC1=O | -47% (inactive)
COc1nc2c(c(=O)n1C)N=C(c1ccccc1)[C@H](C(CC(=O)c1ccccc1)c1ccccc1)C(c1ccccc1)N2 (stereo partly drawn) | -38% (inactive)
Cc1cc(-c2cc(C)c(O)c(C(C)(C)C)c2)cc(C(C)(C)C)c1O | -51% (inactive)
Nc1cc(N)c(N=Nc2cccc3c(S(=O)(=O)O)cccc23)cc1N=Nc1cc([N+](=O)[O-])ccc1O | 8% (inactive)

SMILES | growth inhibition
Nc1ccc(F)cc1S | -20% (inactive)
Brc1ccccc1-c1ncc(-c2ccccc2)o1 | 27% (inactive)
COc1cc(C2SCC(=O)N2c2ccc(-c3ccc(-n4c(-c5ccccc5)nc5ccccc5c4=O)cc3)cc2)ccc1O (stereo not drawn) | 1% (inactive)
Nc1ncnc2c1ncn2C1OC(CO)CC1O (stereo not drawn) | -3% (inactive)
COc1cc(CSc2ccc(O)cc2)cc(O)c1O | -3% (inactive)
CCOC(=O)C1N=[N+](c2ccccc2)C(=O)/C1=C\n1c(=S)[nH]c2ccc([N+](=O)[O-])cc21 (stereo not drawn) | -1% (inactive)
CNC(=O)OCc1c(COC(=O)NC)c2n(c1C)-c1ccc(OC)cc1CCC2 | -35% (inactive)
O=C(NNc1ccccc1)c1ccc(Cl)c(Cl)c1 | -1% (inactive)
Cc1ccc(CC2(OCCN(C)C)CCC(C(C)(C)C)CC2)cc1 (stereo not drawn) | 12% (inactive)
C[C@]12CC[C@H](O)CC1=CC[C@@H]1C2CC[C@]2(C)C(=O)NC(=O)CC12 (stereo partly drawn) | -16% (inactive)
CCCC/C=C/C(C)(C(=O)OCC)C(=O)OCC | -4% (inactive)
CCc1c(Cl)c(C)cc(O)c1Cl | 5% (inactive)
O=C(/C=C(/c1ccccc1)N1CCCCC1)c1ccccc1 | -2% (inactive)
CCCC(=O)Oc1ccc(/C=N/NC(N)=S)nc1 | -5% (inactive)
CCc1nc2ccc(NCCN(C)C)c3c(=O)c4ccccc4n1c23 | 38% (inactive)
COc1c(O)c(C=O)c(Br)c(C=O)c1O | 0% (inactive)
Cc1nc2ccccc2nc1NNc1ccccc1 | 3% (inactive)

Same assay, conditions: S. cerevisiae mgt1 mutant growth inhibition; at 11.0 µM; active compounds read high

SMILES | growth inhibition
CN(C)c1ccc(C2CC(C)(O)Oc3cc4c(cc32)OCO4)cc1 (stereo not drawn) | 0% (inactive)
COc1oc(C(=O)NC2CCCCC2)c(-c2ccc(Cl)cc2)c1S(=O)(=O)c1ccccc1 | 60% (inactive)
C[Si](C)(C)/C=C/CCNC(C#N)c1ccccc1 (stereo not drawn) | 38% (inactive)
CCOc1ccc(NC(=O)C2=C(C)NC(C)=C(C(=O)Nc3ccc(OCC)cc3)C2c2cccc([N+](=O)[O-])c2)cc1 | -3% (inactive)
CC1(C)CC(=O)C(/C=N/c2nc(-c3ccccc3)cs2)=C(O)C1 | 5% (inactive)
CC(=O)Nc1ccc2c(c1)Cc1cc(N=C3C=CC(=O)O3)ccc1-2 | 67% (inactive)
O=C1C=C(Cl)C(=O)C(c2ccc(Cl)cc2)=C1 | 82% (active)
CNCCCNc1c2ccccc2nc2cccc([N+](=O)[O-])c12 | 72% (active)
CCCCCCCCCCCC(O)S(=O)(=O)O (stereo not drawn) | -2% (inactive)
CC(C)OC(=O)c1ccc(CCc2cc(O)c(Br)cc2O)cc1 | 71% (active)
CCc1cc(O)c(Cl)c(C)c1Cl | 28% (inactive)
C(=Nc1ccc(-c2cc(-c3ccccc3)nc3ccc4ccccc4c23)cc1)c1ccccc1 | 12% (inactive)
CSc1nc(C)c(CCOC(C)=O)c(N=P(c2ccccc2)(c2ccccc2)c2ccccc2)n1 | -2% (inactive)
COC1=C(OC)C(=O)C(Sc2ccc3ccccc3c2)=CC1=O | 8% (inactive)
COc1nc2c(c(=O)n1C)N=C(c1ccccc1)[C@H](C(CC(=O)c1ccccc1)c1ccccc1)C(c1ccccc1)N2 (stereo partly drawn) | -9% (inactive)
Cc1cc(-c2cc(C)c(O)c(C(C)(C)C)c2)cc(C(C)(C)C)c1O | -49% (inactive)
Nc1cc(N)c(N=Nc2cccc3c(S(=O)(=O)O)cccc23)cc1N=Nc1cc([N+](=O)[O-])ccc1O | 9% (inactive)

SMILES | growth inhibition
Nc1ccc(F)cc1S | 12% (inactive)
Brc1ccccc1-c1ncc(-c2ccccc2)o1 | 33% (inactive)
COc1cc(C2SCC(=O)N2c2ccc(-c3ccc(-n4c(-c5ccccc5)nc5ccccc5c4=O)cc3)cc2)ccc1O (stereo not drawn) | 0% (inactive)
Nc1ncnc2c1ncn2C1OC(CO)CC1O (stereo not drawn) | 10% (inactive)
COc1cc(CSc2ccc(O)cc2)cc(O)c1O | 1% (inactive)
CCOC(=O)C1N=[N+](c2ccccc2)C(=O)/C1=C\n1c(=S)[nH]c2ccc([N+](=O)[O-])cc21 (stereo not drawn) | 0% (inactive)
CNC(=O)OCc1c(COC(=O)NC)c2n(c1C)-c1ccc(OC)cc1CCC2 | -34% (inactive)
O=C(NNc1ccccc1)c1ccc(Cl)c(Cl)c1 | 2% (inactive)
Cc1ccc(CC2(OCCN(C)C)CCC(C(C)(C)C)CC2)cc1 (stereo not drawn) | 21% (inactive)
C[C@]12CC[C@H](O)CC1=CC[C@@H]1C2CC[C@]2(C)C(=O)NC(=O)CC12 (stereo partly drawn) | 79% (active)
CCCC/C=C/C(C)(C(=O)OCC)C(=O)OCC | -4% (inactive)
CCc1c(Cl)c(C)cc(O)c1Cl | 29% (inactive)
O=C(/C=C(/c1ccccc1)N1CCCCC1)c1ccccc1 | 0% (inactive)
CCCC(=O)Oc1ccc(/C=N/NC(N)=S)nc1 | -2% (inactive)
CCc1nc2ccc(NCCN(C)C)c3c(=O)c4ccccc4n1c23 | 29% (inactive)
COc1c(O)c(C=O)c(Br)c(C=O)c1O | 8% (inactive)
Cc1nc2ccccc2nc1NNc1ccccc1 | 3% (inactive)
